Source: the supplement of paper PMC10681739

target: T1, ETS1 (UniProt P14921); experiment: ETS1 binding intensity (PBM fluorescence), ETS1 alone (arbitrary fluorescence units); higher = stronger binding; conditions: ETS1 concentration 1 nM; RUNX1 concentration 0 nM
T1 sequence: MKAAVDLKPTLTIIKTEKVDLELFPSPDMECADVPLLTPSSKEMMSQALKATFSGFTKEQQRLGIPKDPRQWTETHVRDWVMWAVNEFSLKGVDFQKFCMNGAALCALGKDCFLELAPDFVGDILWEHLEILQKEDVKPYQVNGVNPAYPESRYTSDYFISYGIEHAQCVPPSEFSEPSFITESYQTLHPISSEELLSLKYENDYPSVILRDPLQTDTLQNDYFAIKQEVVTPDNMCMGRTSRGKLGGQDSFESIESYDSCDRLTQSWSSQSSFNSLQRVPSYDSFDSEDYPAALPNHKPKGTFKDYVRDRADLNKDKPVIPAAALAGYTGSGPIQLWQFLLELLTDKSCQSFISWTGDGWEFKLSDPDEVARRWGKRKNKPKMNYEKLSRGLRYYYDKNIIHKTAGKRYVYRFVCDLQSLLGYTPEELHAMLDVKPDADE

Row | Sequence | ETS1 binding intensity
1 | CTCGCGATTCCTCTTCCGCTGCGGTCTCCTTAACAC | 634
2 | CTTCGACCCCGGAAGCGCTAACCACCCCGGGGGCCG | 4160
3 | GACTTGGGGGAAGTGGCTTGGTTTGCGTGGTTTCTC | 433
4 | CTTCACTATGCATCCTGTACTGCAACCACACCAAAC | 587
5 | GGGGCCTCTGCTACTTCCTAGACCGCAAAATGGAGA | 413
6 | GGACACAGGCTTCCGCGTTACCGACACCGCGTGGGG | 451
7 | TTGACCCGGACGTGGACAAAAGACCGCAAAGGACGC | 806
8 | TGCTCAGAAGGGCATCCGGTTGCGGAGAAGGTACAC | 2130
9 | CACCTAAAGCCATTGGGATGTGGTTTCTCTTTTTCA | 388
10 | AACCTGCAGACTTCCTGCCATGTGACCACAGGGTCT | 901
11 | TGCAGCTATGGCCGGAAGCCTGTGGGTGTGGGAGGA | 4180
12 | TGCCTTCTACTCCGGAACTCAGACCGCTGCCTTCTA | 759
13 | TGTCAGCTGCGTTTCCGCGGTCGCGGGTGAGTGTGC | 418
14 | CTGCCCACCGGAAACGATGGCGCGAGGCCGCAGAGC | 6160
15 | GAAGCGCTGGGCGGAAGTGGCTGTGGCTTTGCCCTT | 9200
16 | CTTACAGTCACAACAGGATGTGGTTTGACATTTACT | 6780
17 | ACTCCAGAGGAAGTGGCAAGACGAGCGCGGTAACGG | 1080
18 | CAAAAGTGCTTCCTCTCGAGGGGTTGTGGTTCTTAC | 396
19 | TCTCCCGGAACTGCTCCTTCACCATGATGACCGCTG | 590
20 | CCTCTGTTCTTCACAGGAAGCCACAGGCCTCCCCTG | 2840

Row | Sequence | ETS1 binding intensity
21 | GAGGCGTTTCCGCCTCCTTTTCGCGGTTGCCTTCTC | 639
22 | GGCCGACGGGAAGTGTAGTCCGGCCTGCGGTCCGGG | 801
23 | CCTCAATTTCCTGGCCAGAGAAACCACTGCCTCTCA | 546
24 | CCAAGCACTTCCTGCTGTTAGCTTTGTGGGCTGAGT | 826
25 | GCAGGGACCGGAAGTCCATGGCTCTGCCGCAACCCT | 13400
26 | GAGCAAACGGAGGCAGGAAGTGGTTATGTAACTTCA | 7030
27 | CAAGGGAACATCCTTAAACAGCTTGTGGTATTGCTG | 735
28 | GAGGTGCCGGAAGCCAGTAGGTGGTTTTGGGTGCTA | 1530
29 | GTTTTCAAGGCAGGAAGTGGCTGTGGTGGCACGGAG | 13700
30 | AGCGGCTGCACAGGAAGTTGGTTTTCACAAAGGCAA | 5520
31 | GCCCCCGGCTGGGCAGGATGTGGTGGCAGCTGCAGG | 4040
32 | TACCTACAGGAAATGAGACACACCGCAGGCCGATCC | 2130
33 | GTTGCCCCACTTCCTGCCAGTGGTTTTTGGTTGGCC | 2660
34 | TACAGGAACTTCCTGCGCGGCTGCTGTGGTTGCGAG | 794
35 | GTCACCATTTCCGGGCCTCCGCGGTGTCCCCACCCC | 2560
36 | CAAGAGCCGGAAGTCCCTTGTGCCGCAGTCCTTCCC | 5720
37 | ACCTGTGTTCTGGCAGGATGTGGTTGACCTCAGCAG | 4140
38 | AAAACAAGGACTTCCGCCTCCCTGCGGTCCCTCCCC | 2140
39 | GGGCGGAAGTGCGTCACTATGTCCGACCCGCAGTGC | 1630
40 | GTGTGCGTGAGAAGAGGAAGTGGTTAGGAAGACACA | 4030
